Active and inactive are the calls of the source. Unless noted, no rule for the calls is given here.
Columns and labels:
[1] = compound effects on lung adenocarcinoma cell viability – A549, calcein-AM fluorescence, 48 h, basal, profiling panel (AID 1162); conditions: higher = more signal; also: test concentration not given here
[2] = compound effects on differentiated 3T3-L1 adipocyte viability – cell-based, 3T3-L1 adipocytes, calcein-AM fluorescence, 48 h, basal, profiling panel (AID 1163); conditions: 3T3-L1 adipocytes viability, higher = more signal; also: test concentration not given here
[3] = compound effects on hepatocellular carcinoma cell viability – HepG2, calcein-AM fluorescence, 48 h, basal, profiling panel (AID 1164); conditions: higher = more signal; also: test concentration not given here
[4] = compound effects on multiple myeloma cell viability – MM1S, calcein-AM fluorescence, 48 h, basal, profiling panel (AID 1165); conditions: higher = more signal; also: test concentration not given here
[5] = calcein-AM signal in unstimulated myeloma cells – cell-based, calcein-AM fluorescence, 48 h, PK04 Diversity Set, profiling panel (AID 1166); conditions: RPMI8226 myeloma viability, higher = more signal;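 also: cells grown under basal conditions without added stimulus; test concentration not given here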
[6] = JC-1 mitochondrial signal, unstimulated HepG2 cells – cell-based, JC-1 fluorescence, 24 h, 100 nL compound, profiling panel (AID 1167); conditions: HepG2 mitochondrial potential, higher = more signal; also: test concentration not given here
[7] = JC-1 mitochondrial signal, unstimulated adipocytes – cell-based, JC-1 fluorescence, 3T3-L1 adipocytes, 24 h, 100 nL compound, profiling panel (AID 1168); conditions: JC-1 mitochondrial fluorescence, higher = more signal, called active from +8 up or from −8 down; also: test concentration not given here
[8] = JC-1 mitochondrial signal, unstimulated myeloma cells – cell-based, JC-1 fluorescence, RPMI8226, 24 h, 100 nL compound, profiling panel (AID 1169); conditions: JC-1 mitochondrial potential fluorescence, higher = more signal; also: test concentration not given here
[9] = JC-1 mitochondrial signal, unstimulated MM1S myeloma – cell-based, JC-1 fluorescence, 24 h, 100 nL compound, profiling panel (AID 1170); conditions: MM1S mitochondrial potential, higher = more signal; also: test concentration not given here
[10] = resazurin metabolic signal in A549 cells – cell-based, resazurin fluorescence, 24 h, PK04 Diversity Set, profiling panel (AID 1171); conditions: A549 viability, higher = more signal, called active from +8 up or from −8 down; also: test concentration not given here
[11] = resazurin metabolic signal in HepG2 cells – cell-based, resazurin fluorescence, 24 h, PK04 Diversity Set, profiling panel (AID 1172); conditions: HepG2 viability, higher = more signal; also: test concentration not given here
[12] = budding yeast growth changes without added modifier – OD600, strain BY4716, 24 h, basal condition, primary screen (AID 1173); conditions: S. cerevisiae BY4716 growth, OD600, 24 h; higher = more signal, called active from +8 up or from −8 down
[13] = viability profiling in MM1S myeloma cells – cell-based, resazurin fluorescence, basal, 24 h, PK04 Diversity Set, profiling panel (AID 1174); conditions: higher = more signal, called active from +8 up or from −8 down; also: test concentration not given here
[14] = target: Dihydroorotate dehydrogenase (quinone), mitochondrial (Plasmodium falciparum (isolate 3D7)) (UniProt Q08210); assay: inhibition of P. falciparum DHODH – biochemical, C-terminal His tag, absorbance 600 nm, primary screen (AID 1175); conditions: PfDHODH enzyme, DCIP absorbance 600 nm; higher = more signal, called active from +8 up or from −8 down;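 also: recombinant parasite enzyme with a five histidine tag at its C terminus; test concentration not given here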
[15] = inhibition of PAO1 biofilm formation – strain PAO1, LB-PBS medium, absorbance 600 nm, primary screen (AID 1176); also: test concentration not given here; conditions: P. aeruginosa PAO1 growth/biofilm, A600, 12 h; higher = more signal
[16] = growth modulation of vineyard yeast isolate – strain RM11-1a, OD600, basal, 24 h, primary screen (AID 1177);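 also: cultures grown under basal conditions with no added stressor; test concentration not given here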; conditions: S. cerevisiae RM11-1a growth, OD600, 24 h; higher = more signal, called active from +8 up or from −8 down
[17] = growth of efflux-deficient E. coli DRC39 – strain DRC39, OD650, 24 h, E. coli filamentation inducers, primary screen (AID 1178);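 also: growth measured as culture turbidity by optical density at 650 nm; test concentration not given here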; conditions: E. coli DRC39 acrAB, higher = more signal, called active from +8 up or from −8 down
[18] = growth of efflux-deficient E. coli DRC39 – strain DRC39, OD650, 48 h, E. coli filamentation inducers, primary screen (AID 1179);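 also: screen aims at cell division blockers that make cells filament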; conditions: E. coli DRC39 delta-acrAB growth, higher = more signal, called active from +8 up or from −8 down
[19] = viability profiling in RPMI8226 myeloma cells – cell-based, resazurin fluorescence, basal, 24 h, PK04 Diversity Set, profiling panel (AID 1180); conditions: higher = more signal;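 also: RPMI8826 multiple myeloma cell line at 5000 cells per well; test concentration not given here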
[20] = target: E3 ubiquitin-protein ligase XIAP (Homo sapiens) (UniProt P98170); assay: small molecules binding XIAP protein – biophysical, small-molecule microarray, fluorescence 635 nm, primary screen (AID 1181); conditions: higher = more signal;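 also: score merges 667 nm emission and signal to noise over triplicate slides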
Sequence of E3 ubiquitin-protein ligase XIAP (Homo sapiens) (P98170 whole entry, looked up): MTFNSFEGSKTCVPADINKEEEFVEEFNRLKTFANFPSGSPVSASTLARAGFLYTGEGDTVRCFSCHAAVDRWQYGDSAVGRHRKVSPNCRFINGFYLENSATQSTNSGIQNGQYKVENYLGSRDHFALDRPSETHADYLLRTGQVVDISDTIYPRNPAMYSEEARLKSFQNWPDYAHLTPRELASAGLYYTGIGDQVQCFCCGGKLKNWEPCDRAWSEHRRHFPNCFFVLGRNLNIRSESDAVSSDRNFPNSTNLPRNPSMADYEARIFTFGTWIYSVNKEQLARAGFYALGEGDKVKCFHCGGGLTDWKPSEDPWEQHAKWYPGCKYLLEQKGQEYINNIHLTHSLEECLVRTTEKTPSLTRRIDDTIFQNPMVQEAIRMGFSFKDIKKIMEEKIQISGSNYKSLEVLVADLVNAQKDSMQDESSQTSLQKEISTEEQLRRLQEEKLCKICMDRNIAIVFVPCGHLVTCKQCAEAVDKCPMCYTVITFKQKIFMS

Sequence of Dihydroorotate dehydrogenase (quinone), mitochondrial (Plasmodium falciparum (isolate 3D7)) (Q08210 whole entry, looked up): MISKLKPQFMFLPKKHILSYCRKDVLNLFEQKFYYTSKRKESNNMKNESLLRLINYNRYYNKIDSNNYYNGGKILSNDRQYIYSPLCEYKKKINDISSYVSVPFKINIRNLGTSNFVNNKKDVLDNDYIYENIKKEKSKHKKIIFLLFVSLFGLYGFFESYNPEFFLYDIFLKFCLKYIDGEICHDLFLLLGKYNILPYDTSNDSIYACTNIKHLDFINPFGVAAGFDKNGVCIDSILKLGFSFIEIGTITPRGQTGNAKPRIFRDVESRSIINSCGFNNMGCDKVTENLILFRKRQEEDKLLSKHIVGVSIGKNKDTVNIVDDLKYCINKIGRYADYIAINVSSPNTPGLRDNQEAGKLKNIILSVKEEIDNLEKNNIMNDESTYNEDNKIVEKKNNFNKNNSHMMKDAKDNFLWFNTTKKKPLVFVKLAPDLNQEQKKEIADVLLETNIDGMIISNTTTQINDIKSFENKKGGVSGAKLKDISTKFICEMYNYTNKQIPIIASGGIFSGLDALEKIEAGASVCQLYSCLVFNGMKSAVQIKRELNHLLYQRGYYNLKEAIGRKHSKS

Compound | z-score [1] | z-score [2] | z-score [3] | z-score [4] | z-score [5] | z-score [6] | z-score [7] | z-score [8] | z-score [9] | z-score [10] | z-score [11] | z-score [12] | z-score [13] | composite z-score [14] | z-score [15] | z-score [16] | z-score [17] | z-score [18] | z-score [19] | composite z-score [20]
COc1ccc([Si](C)(C)[C@H]2[C@H](CCO)O[C@@]3(C(=O)N(Cc4cccc(N5C(=O)c6cccc7cccc5c67)c4)c4ccccc43)[C@@H]2C)cc1 | -1.02 | 0.894 | -3.98 | -2.97 | -4.23 | -0.139 | 1.49 (inactive) | -1.02 | -1.34 | -2.92 (inactive) | -2.42 | 1.18 (inactive) | -4.22 (inactive) | 0.763 (inactive) | 1.51 (inactive) | 4.72 (inactive) | 0.0827 (inactive) | -0.511 (inactive) | -4.88 | 0.224
COc1ccc(CCNC(=O)[C@@]2(C)c3ccccc3C(=O)N(Cc3ccccc3)[C@H]2c2ccc(CO)cc2)cc1 | -0.973 | 0.456 | -0.833 | -0.886 | -2.55 | 1.05 | -0.965 (inactive) | -0.0556 | -0.986 | 2.17 (inactive) | 0.976 | -1.12 (inactive) | 0.617 (inactive) | -0.984 (inactive) | 0.938 (inactive) | -0.803 (inactive) | 0.605 (inactive) | 0.535 (inactive) | 1.43 | -0.138
CCOC(=O)N1C(c2ccc(OCCCO)cc2)=NC(C(=O)OC)N1C(=O)OCC (stereo not given) | -0.481 | 0.69 | 0.21 | 0.487 | 0.732 | -0.231 | 0.68 (inactive) | -1.24 | 0.0773 | 0.352 (inactive) | 0.33 | -0.445 (inactive) | 0.715 (inactive) | -0.294 (inactive) | -0.565 (inactive) | -1.08 (inactive) | 0.857 (inactive) | 1.52 (inactive) | 0.96 | 0.0707
Cc1ccc(F)cc1S(=O)(=O)N[C@@H]1CCN(Cc2ccc(C(F)(F)F)cc2)C1 | -0.455 | -1.68 | -1.82 | -2.4 | -2.09 | -3.18 | -0.332 (inactive) | -0.615 | -1.75 | -0.196 (inactive) | -0.29 | -10.8 (active) | -0.529 (inactive) | -0.315 (inactive) | -0.553 (inactive) | 0.338 (inactive) | 0.0136 (inactive) | -1.2 (inactive) | -0.979 | -0.177
C=CCOC(=O)[C@H]1[C@@H]2C(=O)O[C@@H](c3ccccc3)[C@@H](c3ccccc3)N2[C@@H](c2ccc(OCCOC(=O)[C@@H]3C[C@@H]4C(=O)NCC(=O)N4[C@@H]3c3ccc(O)cc3)cc2)[C@]12C(=O)Nc1ccc(I)cc12 | -0.566 | -0.907 | -0.368 | -0.0033 | 0.169 | -1.55 | 0.459 (inactive) | -0.688 | -1.1 | -0.148 (inactive) | -0.247 | 0.528 (inactive) | -0.897 (inactive) | 0.31 (inactive) | 2.27 (inactive) | 0.305 (inactive) | -0.641 (inactive) | -0.51 (inactive) | -0.433 | -0.0066
COC(=O)[C@@]1(Cc2ccc(F)cc2)[C@H]2c3cc(C(=O)N(C)C)n(CCCNc4ccc(C(F)(F)F)cc4Cl)c3C[C@H]2CN1C(=O)c1ccccc1 | -1.34 | -0.851 | -0.136 | -0.84 | -4.32 | 2.61 | 0.391 (inactive) | -0.777 | -2.12 | -1.85 (inactive) | -0.591 | 1.28 (inactive) | -1.98 (inactive) | -0.0269 (inactive) | 0.439 (inactive) | 0.482 (inactive) | -0.0949 (inactive) | 0.29 (inactive) | -3.88 | 0.143
COCCOC(=O)N1C(=O)[C@@]2(c3cc(C#Cc4ccc(OC)cc4)ccc31)[C@H](c1ccc(O)cc1)N1[C@H](c3ccccc3)[C@H](c3ccccc3)OC(=O)[C@H]1[C@@H]2C(=O)N1CCN(c2ncccn2)CC1 | -0.514 | 0.546 | -0.0225 | -0.305 | -1.12 | -0.445 | 2.33 (inactive) | -0.525 | -0.339 | 0.484 (inactive) | 0.202 | 1.03 (inactive) | 0.292 (inactive) | 0.0094 (inactive) | 0.173 (inactive) | 1.75 (inactive) | 0.307 (inactive) | -0.0695 (inactive) | 0.138 | -0.224
CCCNC(=O)[C@@]1(C)c2ccccc2C(=O)N(Cc2cc(C(F)(F)F)cc(C(F)(F)F)c2)[C@H]1c1ccc(CO)cc1 | -0.283 | 0.531 | 0.0751 | 0.341 | -1.23 | 1.22 | -0.161 (inactive) | -0.0935 | -0.643 | 1.27 (inactive) | 0.597 | -0.991 (inactive) | 0.526 (inactive) | -0.241 (inactive) | 0.882 (inactive) | -0.563 (inactive) | 0.0099 (inactive) | -0.161 (inactive) | 0.73 | -0.212
CC(c1ccccc1)C(O)C1C=CC2C(=O)N(c3ccccc3)C(=O)C2N1Nc1ccccc1F (stereo not given) | -0.221 | -0.146 | -0.77 | 0.214 | -0.975 | -1.13 | -0.994 (inactive) | 0.387 | -0.289 | 0.959 (inactive) | 0.677 | -0.817 (inactive) | 0.0907 (inactive) | 0.549 (inactive) | 0.533 (inactive) | -1.12 (inactive) | 0.0976 (inactive) | 0.669 (inactive) | 1.21 | 0.0859
CC(C)(C)OC(=O)CC[C@@]1(C(=O)NCC(O)CO)N=C(c2ccc(OCCCO)cc2)O[C@@H]1c1ccccc1 (stereo not given in full) | -0.0139 | -1.09 | 1.92 | -0.607 | -0.0321 | 1.93 | -0.144 (inactive) | -0.0607 | -0.844 | -0.387 (inactive) | 0.38 | -0.205 (inactive) | -0.542 (inactive) | -0.73 (inactive) | 0.671 (inactive) | 0.0191 (inactive) | -0.529 (inactive) | 0.108 (inactive) | -0.397 | 0.0785
O=C1OCCC/C=C\[C@H]2OC34C=CCN(Cn5nnc6ccccc65)C(=O)[C@H]3N(CCCO)C(=O)[C@@H]4C12 (stereo not given in full) | -0.745 | 0.737 | -0.395 | 1.25 | -0.284 | -0.313 | 1.16 (inactive) | -0.0773 | -0.73 | 0.651 (inactive) | 0.558 | 0.351 (inactive) | 0.42 (inactive) | -0.0502 (inactive) | 0.77 (inactive) | -0.44 (inactive) | 0.339 (inactive) | 0.0024 (inactive) | 0.702 | 0.301
C=C[C@@H](C)[C@@H](OC(=O)Nc1ccc(OC)cc1)c1ccc(O)c2ccccc12 | -1.24 | -0.336 | -1.63 | -2.72 | -4.29 | -3.19 | -0.425 (inactive) | -1.13 | -1.23 | -0.527 (inactive) | -1.42 | -18.5 (active) | -5.02 (inactive) | -3.79 (inactive) | 1.43 (inactive) | -22.2 (active) | 0.99 (inactive) | 0.224 (inactive) | -4.37 | -0.125
C=C(CCCC)C(=O)CC[C@H](OC(C)=O)c1ccc(CO)o1 | -0.0395 | 1.87 | -0.576 | -1.65 | -0.0314 | 0.299 | 1.14 (inactive) | 0.0658 | 0.376 | -0.485 (inactive) | -0.658 | -0.948 (inactive) | 0.982 (inactive) | -1.66 (inactive) | -0.0221 (inactive) | 0.285 (inactive) | 0.668 (inactive) | -0.968 (inactive) | 0.496 | 0.343
[N-]=[N+]=NCc1ccccc1[C@H]1OC(c2ccc(OCCCO)cc2)=N[C@@]1(Cc1ccccc1)C(=O)NCC(O)CO (stereo not given in full) | 0.347 | -0.445 | 0.547 | -1.9 | -1.36 | 0.831 | -0.699 (inactive) | -0.399 | -1.11 | 0.951 (inactive) | 1.59 | -0.366 (inactive) | -0.327 (inactive) | -0.313 (inactive) | 2.25 (inactive) | -0.405 (inactive) | -0.329 (inactive) | -0.279 (inactive) | -0.435 | 0.459
O=C1C2C=CC(C(O)c3cccc4ccccc34)N(n3cnnc3)C2C(=O)N1Cc1ccccc1 (stereo not given) | -0.986 | -0.06 | -1.6 | -0.467 | -1.81 | -1.23 | -1.18 (inactive) | -0.0245 | -0.0153 | -0.522 (inactive) | -0.447 | -17.4 (active) | -1.24 (inactive) | -2.08 (inactive) | -0.128 (inactive) | -23.2 (active) | -1.24 (inactive) | -1.14 (inactive) | -1.07 | -0.0421
CN1C(=O)C2C=CC(C(O)C(c3ccccc3)c3ccccc3)N(Nc3ccccc3)C2C1=O (stereo not given) | 0.322 | -0.648 | -0.0678 | -1.34 | -1.07 | -1.66 | -0.981 (inactive) | 0.212 | -0.179 | 0.46 (inactive) | -0.562 | -2.21 (inactive) | -0.978 (inactive) | 0.0016 (inactive) | 1.16 (inactive) | -0.238 (inactive) | -1.31 (inactive) | -1.38 (inactive) | -1.2 | 0.21
